Source: PubChem (several laboratories)
GDH-TPI counter-1: GDH-TPI coupled enzyme inhibition counter-screen; AID 588335; 360,000 tested, 1.2% active; inhibition, % at 4.8 µM; GDH-TPI coupled enzyme counterscreen, NADH absorbance; in the data active means inhibition above about 30%;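 further: 0% = DMSO wells and 100% = wells lacking the enzyme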
SARS 3CLpro inh: SARS-CoV 3CLpro protease inhibition; AID 1706; P0C6X7; inhibition, % at 6 µM; 290,000 tested, 0.14% active; recombinant SARS-CoV 3CLpro, quenched FRET peptide cleavage; in the data active means inhibition above about 12%
PrPC surface inh: reduces human prion protein on the cell surface; P04156; inhibition, % at 13.8 µM; cell surface PrPC, TR-FRET read-out; AID 720596; 370,000 tested, 0.43% active; in the data active means inhibition above about 24%; further: 0% = median of the test wells and 100% = reference compound wells
FBA Mtb inh: inhibits M. tuberculosis FBA enzyme; P9WQA3; inhibition, % at 1 µM; 360,000 tested, 2.3% active; purified M. tuberculosis FBA, fluorescence read-out; AID 588726;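 further: 0% = vehicle and 100% = reference inhibitor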
Target sequence (P9WQA3 whole entry, looked up): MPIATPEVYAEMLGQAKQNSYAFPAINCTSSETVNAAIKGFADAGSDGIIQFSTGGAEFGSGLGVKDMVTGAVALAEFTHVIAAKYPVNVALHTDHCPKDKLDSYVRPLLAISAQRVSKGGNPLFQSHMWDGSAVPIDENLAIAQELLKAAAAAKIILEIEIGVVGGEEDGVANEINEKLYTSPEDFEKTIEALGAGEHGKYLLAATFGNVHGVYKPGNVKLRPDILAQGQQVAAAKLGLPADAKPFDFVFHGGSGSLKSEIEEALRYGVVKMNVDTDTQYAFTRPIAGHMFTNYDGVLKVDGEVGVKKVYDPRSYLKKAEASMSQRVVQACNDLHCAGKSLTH
BH1578 lux ind: induces V. cholerae light production without autoinducers | V. cholerae BH1578 lux reporter, luminescence, 6 h | activation, % at 18.7 µM | 350,000 tested, 0.16% active | AID 588436; in the data active means activation mostly above about 9.7%, no sharp cut-off
Mtb FBA inh conf: Mtb FBA inhibition, confirmed. purified M. tuberculosis FBA, fluorescence read-out. 5,600 tested, 78% active. inhibition, % at 1 µM. AID 651616. shares compounds with FBA Mtb inh;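 further: 0% = vehicle wells and 100% = reference inhibitor wells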
GDH-TPI counter-2: inhibits GDH-TPI coupling enzymes, flagging Mtb FBA hits; shares compounds with FBA Mtb inh; GDH-TPI coupled enzyme counterscreen, fluorescence; inhibition, % at 1 µM; 5,600 tested, 81% active; in the data active means inhibition above about 10%
An asterisk follows results filed as active; i = inactive; . = not tested or not shown; + = active, no number. This is a sample that favours compounds with a hit; in the whole collection about 3.9% have one here. Unless noted, no stated cut-off is given here; in the data, active means inhibition above about 27%; inactive means the rest.

SMILES	GDH-TPI counter-1	SARS 3CLpro inh	PrPC surface inh	FBA Mtb inh	BH1578 lux ind	Mtb FBA inh conf	GDH-TPI counter-2
COCCn1c(N)c(C(=O)NCc2cccs2)c2nc3ccccc3nc21	-11	-1	0	101*	7	116*	77*
CCOCCCNC(=S)NCCNc1nc2c(C)cccc2cc1C#N	13	-5	.	57*	i	33*	29*
CCOC(=O)c1sc(Nc2nc3cc4c(cc3s2)OCO4)cc1C	8	1	1	8	-4	.	.
C#CCOCCOCCOCCNc1nc(N2CCN(C(=O)[C@H](CO)n3cc([C@@H](N)C(C)C)nn3)CC2)nc(N2CCN(C(=O)[C@H](CO)n3cc([C@@H](N)C(C)C)nn3)CC2)n1	4	.	-1	0	3	.	.
CC1(C)Cc2c(cnn2-c2ccc(F)cc2)C(NC(=O)CCN2CCCCC2=O)C1 (stereo unspecified)	2	-1	1	6	0	.	.
COc1ccccc1/C=N/NC(=O)c1ccc(NC(=O)c2cccc([N+](=O)[O-])c2)cc1	.	-1	.	.	.	.	.
COc1ccc(-c2cc3nc(-c4ccccc4)cc(N4CCN(C(=O)c5ccoc5)CC4)n3n2)cc1	12	.	7	56*	0	48*	36*
O=C(Nc1ccccc1C(=O)NCc1cccnc1)c1ccc(Cl)cc1Cl	12	2	-4	2	1	.	.
Nc1c(C(=O)NC2CCCC2)c2nc3ccccc3nc2n1CC1CCCO1 (stereo unspecified)	20	-1	2	47*	1	+	+
Cc1ccc(N(Cc2cc(=O)[nH]c3ccccc23)C(=O)CCl)c(C)c1	8	2	-2	-1	2	.	.
c1ccc2nc(-c3nc4ccccc4o3)ccc2c1	20	-2	-24	69*	-25	118*	104*
COC(=O)c1ccc(/C=N/NC(=O)CC(=O)NC(C)C)cc1	3	-3	-9	-3	-7	.	.
Cc1ccccc1N(C(=O)c1snc(C(N)=O)c1N)C(C(=O)NC1CCCC1)c1ccco1 (stereo unspecified)	10	3	-6	37*	0	134*	98*
O=C(Nc1ccc(-c2nc3cc(Cl)ccc3o2)cc1)C1CCCO1 (stereo unspecified)	11	4	5	4	-1	.	.
COCC(=O)NCc1ccc2c(c1)cc(C)n2C	14	-5	-9	3	-6	.	.
CC(C)OC(=O)c1cc2c(ccn2-c2ccc(F)cc2)n1CC(=O)N1CCN(C(=O)c2ccco2)CC1	13	3	-9	36*	2	+	+
Nc1c(Cl)cc(Cl)cc1C(=O)OCC(=O)NC1CC1	10	2	3	84*	0	8	0
Cc1ccc(-c2nnc(SCC(=O)c3ccc(O)c(O)c3)n2-c2ccc(Cl)cc2)cc1	.	.	-1	.	.	.	.
CC1(C(=O)NCc2cccs2)Cc2c(-c3ccc4c(c3)OCO4)ccnc2O1 (stereo unspecified)	-1	.	1	61*	-1	53*	32*
Nc1c(C(=O)NCCN2CCOCC2)c2nc3ccccc3nc2n1CCc1ccccc1	9	1	-8	94*	3	46*	34*
CN(C)CCNC(=O)c1ccc(-c2cnn(C)c2)c2ccoc12	4	.	3	85*	0	104*	94*
CCCn1nnnc1NC(=O)c1cc(Cl)ccc1Cl	3	0	2	1	1	.	.
CCOC(=O)N1CCC(NC(=O)C2CCN(S(=O)(=O)c3cnc[nH]3)CC2)CC1	5	3	-1	4	0	.	.
Cc1oc2cc(O)ccc2c(=O)c1Oc1ccc(F)cc1	15	-4	0	103*	0	0	-5
O=C(COc1ccc(Br)cc1)N1CCN(C2CCCC2)CC1	6	-5	-5	33*	i	29*	13*
COc1ccccc1CNC(=O)COC(=O)c1nccnc1N	0	10	-3	48*	i	9	-6
CCC(C(=O)NCCc1ccccc1OC)n1nc(C)c2c(C)n(-c3ccccc3)nc2c1=O (stereo unspecified)	3	4	1	2	i	.	.
CCOC(=O)/C(=C\c1c[nH]c2ccccc12)NC(C)=O	29	5	-8	-3	-1	.	.
